# Source: PubChem BioAssay (NCI)
# This is part of a sample that, as a whole, favours compounds with a hit. Of some 79,000 tested, about 15% had one in any assay. A number with no mark means an inactive call. Active and inactive are the calls of the source. No stated cut-off is given here; in the data, active means growth inhibition above about 70%; inactive means the rest.
# Legend:
# [1] = NCI Yeast Anticancer Drug Screen. Data for the mlh1 strain (AID 171);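 further: 0% = growth of vehicle-treated control cultures of the same strain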; conditions: S. cerevisiae mlh1 strain growth inhibition, hits give high values
# Method in brief: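 Growth of the mutant yeast strain after compound exposure, expressed as inhibition relative to vehicle-only controls.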
# [2] = NCI Yeast Anticancer Drug Screen. Data for the sgs1 strain (AID 173);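 further: 0% = growth of vehicle-only control cultures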; conditions: S. cerevisiae sgs1 mutant, hits give high values
# Method in brief: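 Growth of a yeast strain bearing a defined genetic alteration is measured after compound treatment. Inhibition is expressed relative to vehicle-only controls.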
# [3] = NCI Yeast Anticancer Drug Screen. Data for the mlh1 rad18 strain (AID 175); conditions: S. cerevisiae mlh1 rad18 strain growth inhibition, hits give high values
# Method in brief: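 Read-out is yeast growth inhibition, calculated against vehicle-only controls. The compound was applied to a strain engineered with DNA damage repair alterations.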
# [4] = NCI Yeast Anticancer Drug Screen. Data for the rad18 strain (AID 177); conditions: S. cerevisiae rad18 mutant growth inhibition, hits give high values
# Method in brief: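 Growth of the mutant yeast strain after compound exposure, normalised to vehicle-only cultures.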
# [5] = NCI Yeast Anticancer Drug Screen. Data for the rad52 strain (AID 147);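 further: 0% = growth of vehicle-treated control cultures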; conditions: S. cerevisiae rad52 mutant growth inhibition, hits give high values
# Method in brief: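 Compounds are applied to a genetically defined yeast strain lacking normal DNA damage repair, and inhibition of growth is expressed relative to cultures given vehicle only.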
# [6] = NCI Yeast Anticancer Drug Screen. Data for the wt1 strain (AID 149);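 further: 0% = growth of vehicle-treated wt1 cultures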; conditions: S. cerevisiae wt1 strain (SPY 50644) growth inhibition, hits give high values
# Method in brief: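 wt1 strain grown with compound or vehicle; inhibition taken from the growth difference.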
# [7] = NCI Yeast Anticancer Drug Screen. Data for the rad50EPP+ strain (AID 151);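 further: 0% = growth of vehicle-treated control cultures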; conditions: S. cerevisiae rad50 mutant strain, hits give high values
# Method in brief: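 Compounds were applied to the rad50EPP+ yeast strain, which bears a defined DNA repair alteration, and growth inhibition was determined relative to vehicle-treated cultures.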
# [8] = NCI Yeast Anticancer Drug Screen. Data for the mgt1 strain (AID 153); conditions: S. cerevisiae mgt1 mutant growth inhibition, hits give high values
# Method in brief: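 Strain: mgt1 yeast, one of a set carrying defined DNA damage repair or cell cycle control alterations. Compound-treated growth compared with vehicle.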
# [9] = NCI Yeast Anticancer Drug Screen. Data for the rad50 strain (AID 155);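 further: 0% = growth of vehicle-only cultures of the same strain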; conditions: S. cerevisiae rad50 strain growth inhibition, hits give high values
# Method in brief: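 DNA repair mutant yeast, compound exposure, growth read-out; inhibition is taken relative to vehicle.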
# [10] = NCI Yeast Anticancer Drug Screen. Data for the mec2-1 strain (AID 157); conditions: S. cerevisiae mec2-1 strain, hits give high values
# Method in brief: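 Strain: mec2-1 (DNA repair/cell cycle alteration). Compound exposure, then growth measured; inhibition expressed relative to vehicle.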
# [11] = NCI Yeast Anticancer Drug Screen. Data for the rad14 strain (AID 159);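 further: 0% = growth of vehicle-treated control cultures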; conditions: S. cerevisiae rad14 strain growth inhibition, hits give high values
# Method in brief: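 DNA repair-defective yeast, compound-exposed; % growth inhibition derived by comparison with vehicle-treated controls.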
# [12] = NCI Yeast Anticancer Drug Screen. Data for the sgs1 mgt1 strain (AID 161);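 further: 0% = growth of cultures given vehicle only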; conditions: S. cerevisiae sgs1 mgt1 strain, hits give high values
# Method in brief: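 Genetically altered yeast, compound exposure, growth inhibition relative to vehicle.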
# [13] = NCI Yeast Anticancer Drug Screen. Data for the CLN2oe strain (AID 163);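 further: 0% = growth of vehicle-only control cultures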; conditions: S. cerevisiae CLN2oe strain, hits give high values
# Method in brief: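 Growth of a genetically modified yeast strain is measured after compound exposure and compared with cultures given vehicle alone.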
# [14] = NCI Yeast Anticancer Drug Screen. Data for the cln2 rad14 strain (AID 165);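 further: 0% = growth equal to vehicle treated cultures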; conditions: S. cerevisiae cln2 rad14 strain, hits give high values
# Method in brief: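 Compounds are applied to the cln2 rad14 yeast strain, and growth is then compared with that of vehicle-treated cultures to give inhibition.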
# [15] = NCI Yeast Anticancer Drug Screen. Data for the wt2 strain (AID 169);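 further: 0% = growth of vehicle-treated yeast cultures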; conditions: S. cerevisiae wt2 strain growth inhibition, hits give high values
# Method in brief: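 This strain belongs to a panel of yeast strains with defined genetic alterations in DNA damage repair or cell cycle control. Compounds are applied, and growth inhibition is measured against vehicle-treated cultures.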
# [16] = at 5.0 µM (retest, dose inferred, filed as 0.5)
# [17] = at 50.0 µM (retest, dose inferred, filed as 5.0)
structure (smiles),measurement,setting,value
NC(=O)c1c([N+](=O)[O-])cc(C(F)(F)F)cc1[N+](=O)[O-],growth inhibition,[1]; at 1.2 µM,-2%
same,growth inhibition,[1]; at 3.7 µM,2%
same,growth inhibition,[1]; at 11.0 µM,2%
same,growth inhibition,[1]; at 33.0 µM,3%
same,growth inhibition,[1]; at 100.0 µM,8%
same,growth inhibition,[2]; at 1.2 µM,1%
same,growth inhibition,[2]; at 3.7 µM,3%
same,growth inhibition,[2]; at 11.0 µM,5%
same,growth inhibition,[2]; at 33.0 µM,11%
same,growth inhibition,[2]; at 100.0 µM,19%
same,growth inhibition,[3]; [16],55%
same,growth inhibition,[3]; [17],12%
same,growth inhibition,[3]; at 50.0 µM,97.8% (active)
same,growth inhibition,[4]; at 1.2 µM,0%
same,growth inhibition,[4]; at 3.7 µM,2%
same,growth inhibition,[4]; at 11.0 µM,4%
same,growth inhibition,[4]; at 33.0 µM,6%
same,growth inhibition,[4]; at 100.0 µM,16%
CC(=O)Nc1ccc2c(c1)Cc1cc(N=C3C=CC(=O)O3)ccc1-2,growth inhibition,[5]; at 1.2 µM,11%
same,growth inhibition,[5]; at 3.7 µM,27%
same,growth inhibition,[5]; at 11.0 µM,85% (active)
same,growth inhibition,[5]; at 33.0 µM,99% (active)
same,growth inhibition,[5]; at 100.0 µM,99% (active)
same,growth inhibition,[6]; at 1.2 µM,0%
same,growth inhibition,[6]; at 3.7 µM,14%
same,growth inhibition,[6]; at 11.0 µM,41%
same,growth inhibition,[6]; at 33.0 µM,99% (active)
same,growth inhibition,[6]; at 100.0 µM,99% (active)
same,growth inhibition,[7]; at 1.2 µM,37%
same,growth inhibition,[7]; at 3.7 µM,77% (active)
same,growth inhibition,[7]; at 11.0 µM,96% (active)
same,growth inhibition,[7]; at 33.0 µM,99% (active)
same,growth inhibition,[7]; at 100.0 µM,99% (active)
same,growth inhibition,[8]; at 1.2 µM,9%
same,growth inhibition,[8]; at 3.7 µM,19%
same,growth inhibition,[8]; at 11.0 µM,67%
same,growth inhibition,[8]; at 33.0 µM,99% (active)
same,growth inhibition,[8]; at 100.0 µM,99% (active)
same,growth inhibition,[9]; at 1.2 µM,9%
same,growth inhibition,[9]; at 3.7 µM,31%
same,growth inhibition,[9]; [16],60%
same,growth inhibition,[9]; at 11.0 µM,81% (active)
same,growth inhibition,[9]; at 33.0 µM,99% (active)
same,growth inhibition,[9]; [17],99% (active)
same,growth inhibition,[9]; at 50.0 µM,28.6%
same,growth inhibition,[9]; at 100.0 µM,99% (active)
same,growth inhibition,[10]; at 1.2 µM,19%
same,growth inhibition,[10]; at 3.7 µM,31%
same,growth inhibition,[10]; [16],87% (active)
same,growth inhibition,[10]; at 11.0 µM,89% (active)
same,growth inhibition,[10]; at 33.0 µM,99% (active)
same,growth inhibition,[10]; [17],99% (active)
same,growth inhibition,[10]; at 50.0 µM,15.8%
same,growth inhibition,[10]; at 100.0 µM,99% (active)
same,growth inhibition,[11]; at 1.2 µM,12%
same,growth inhibition,[11]; at 3.7 µM,27%
same,growth inhibition,[11]; at 11.0 µM,84% (active)
same,growth inhibition,[11]; at 33.0 µM,99% (active)
same,growth inhibition,[11]; at 100.0 µM,99% (active)
same,growth inhibition,[12]; [16],54%
same,growth inhibition,[12]; [17],99% (active)
same,growth inhibition,[12]; at 50.0 µM,49.1%
same,growth inhibition,[13]; at 1.2 µM,6%
same,growth inhibition,[13]; at 3.7 µM,16%
same,growth inhibition,[13]; at 11.0 µM,47%
same,growth inhibition,[13]; at 33.0 µM,99% (active)
same,growth inhibition,[13]; at 100.0 µM,99% (active)
same,growth inhibition,[14]; [16],9%
same,growth inhibition,[14]; [17],99% (active)
same,growth inhibition,[14]; at 50.0 µM,24.9%
same,growth inhibition,[15]; at 1.2 µM,0%
same,growth inhibition,[15]; at 3.7 µM,18%
same,growth inhibition,[15]; at 11.0 µM,93% (active)
same,growth inhibition,[15]; at 33.0 µM,99% (active)
same,growth inhibition,[15]; at 100.0 µM,95% (active)
same,growth inhibition,[1]; at 1.2 µM,12%
same,growth inhibition,[1]; at 3.7 µM,25%
same,growth inhibition,[1]; at 11.0 µM,93% (active)
same,growth inhibition,[1]; at 33.0 µM,99% (active)
same,growth inhibition,[1]; at 100.0 µM,99% (active)
same,growth inhibition,[2]; at 1.2 µM,14%
same,growth inhibition,[2]; at 3.7 µM,34%
same,growth inhibition,[2]; at 11.0 µM,92% (active)
same,growth inhibition,[2]; at 33.0 µM,99% (active)
same,growth inhibition,[2]; at 100.0 µM,99% (active)
same,growth inhibition,[3]; [16],82% (active)
same,growth inhibition,[3]; [17],99% (active)
same,growth inhibition,[3]; at 50.0 µM,0.7%
same,growth inhibition,[4]; at 1.2 µM,12%
same,growth inhibition,[4]; at 3.7 µM,31%
same,growth inhibition,[4]; at 11.0 µM,91% (active)
same,growth inhibition,[4]; at 33.0 µM,99% (active)
same,growth inhibition,[4]; at 100.0 µM,99% (active)
